# According to PubChem BioAssay (NCATS):
# Inconclusive results are not listed. Where a call stands in place of a potency, no number is given. Activity calls are given as the source filed them. Calls follow the shape of the dose curve; as a rule, active = well fitted inhibition curve with a large enough effect; inconclusive = small, poorly fitted or top-dose-only effect; inactive = flat fitted curve, though single readings scatter.
# Biological target: Glutathione peroxidase 1 (Homo sapiens) (UniProt P07203)
# Assay: Primary qHTS Assay for Inhibitors of Recombinant Selenoprotein Glutathione Peroxidase 1 (GPX1) (AID 1845191); also: nearly all actives have a fitted effect of over 65% in size; also: potency is read from the fitted curve at half-maximal effect
# Conditions: recombinant GPX1, GR-coupled NADPH fluorescence, 15 min; series mostly up to 48.8 µM; activity, negative = inhibition: at the top concentration
# Method in brief: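 Recombinant GPX1 (10 nM final) was preincubated with compound for 30 min at room temperature, then reacted with 1 mM GSH, 0.5 mM CHP, 0.5 mM NADPH and 100 nM glutathione reductase; NADPH fluorescence (340/450 nm) was read at 0 and 15 min.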
# Chain of Glutathione peroxidase 1 (Homo sapiens) (P07203 whole entry, looked up): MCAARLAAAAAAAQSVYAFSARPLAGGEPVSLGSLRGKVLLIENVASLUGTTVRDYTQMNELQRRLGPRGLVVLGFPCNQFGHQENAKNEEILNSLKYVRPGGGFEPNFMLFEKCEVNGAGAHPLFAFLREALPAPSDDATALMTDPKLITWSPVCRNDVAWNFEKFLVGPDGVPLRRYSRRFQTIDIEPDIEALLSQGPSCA
Compound,"activity, negative = inhibition",outcome,Potency
CC[C@]1(O)C[C@H]2CN(CCC3=c4ccccc4=N[C]3[C@@](C(=O)OC)(c3cc4c(cc3OC)N(C)[C@H]3[C@@](O)(C(N)=O)[C@H](O)[C@]5(CC)C=CCN6CC[C@]43[C@@H]65)C2)C1,-14.4% (inactive),–,–
C[C@H](CCC(=O)O)[C@H]1CC[C@H]2[C@H]3[C@@H](CC[C@]12C)[C@@]1(C)CC[C@@H](O)C[C@H]1C[C@@H]3O,-7.92% (inactive),–,–
Cc1ccc(C(=O)N(CCCN)[C@@H](c2oc3cc(Cl)ccc3c(=O)c2Cc2ccccc2)C(C)C)cc1,–,inactive,–
C[C@H]1COC2=C1C(=O)C(=O)c1c2ccc2c1CCCC2(C)C,-24.4% (inactive),–,–
NCc1c[nH]c(=S)n1[C@H]1CCc2c(F)cc(F)cc2C1,–,inactive,–
CC[C@@H]([C@H](C)O)n1ncn(-c2ccc(N3CCN(c4ccc(OCC5CO[C@@](Cn6cncn6)(c6ccc(F)cc6F)C5)cc4)CC3)cc2)c1=O (some centres not stated),1.99% (inactive),–,–
O=C(O)CCC=CCC[C@@H]1[C@H](N2CCCCC2)[C@@H](O)C[C@@H]1OCc1ccc(-c2ccccc2)cc1,-11.1% (inactive),–,–
CC(=O)Nc1cccc(-n2c(=O)n(C3CC3)c(=O)c3c(Nc4ccc(I)cc4F)n(C)c(=O)c(C)c32)c1,–,–,inactive
COc1cc([C@@H]2c3cc4c(cc3[C@@H](O[C@@H]3O[C@@H]5CO[C@@H](C)O[C@@H]5[C@H](O)[C@@H]3O)[C@H]3COC(=O)[C@H]23)OCO4)cc(OC)c1O,–,inactive,–
CN1CCN(c2ncc(-c3cc(Cl)cc(Cl)c3Cl)c(N)n2)CC1,–,inactive,–
CC(C)(CO)[C@@H](O)C(=O)NCCC(=O)O,–,inactive,–
CN(C)c1ccccc1CN1CCCN(Cc2ccccc2N(C)C)C1c1ccncc1,–,inactive,–
COc1ccc2nc3cc(Cl)ccc3c(Nc3cc(CN4CCCC4)c(O)c(CN4CCCC4)c3)c2n1,–,inactive,–
Cn1c(=O)c(Oc2ccc(F)cc2F)cc2cnc(NC3CCOCC3)nc21,–,–,16.3 µM (active)
CN1N=C(N)c2cn([C@@H]3O[C@H](COP(=O)(O)O)[C@@H](O)[C@@H]3O)c3ncnc1c23,–,inactive,–
CNC(=O)c1cc(COc2nnc(Nc3ccc(Cl)cc3)c3ccoc23)ccn1,–,inactive,–
COc1ccc(-c2oc3c(CC=C(C)C)c(O)cc(O)c3c(=O)c2O)cc1,3.51% (inactive),–,–
COc1cccc(OC)c1-c1cc(C(=O)NC2(C(=O)O)C3CC4CC(C3)CC2C4)nn1-c1ccnc2cc(Cl)ccc12 (configuration not stated),-9.56% (inactive),–,–

# Biological target: Phospholipid hydroperoxide glutathione peroxidase GPX4 (Homo sapiens) (UniProt P36969)
# Assay: Primary qHTS Assay for Inhibitors of Recombinant Selenoprotein Glutathione Peroxidase 4 (GPX4) (AID 1845192); also: nearly all actives have a fitted effect of over 65% in size
# Conditions: recombinant GPX4, GR-coupled NADPH fluorescence, 15 min; series mostly up to 50 µM; activity change, negative = inhibition: at the top concentration
# Method in brief: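 GR-coupled readout: 100 nM GR, 1 mM GSH, 0.5 mM NADPH; NADPH fluorescence (ex 340/em 450 nm) read at t=0 and after 15 min RT. GPX4 200 nM, preincubated 30 min with compound; substrate 0.5 mM CHP.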
# Chain of Phospholipid hydroperoxide glutathione peroxidase GPX4 (Homo sapiens) (P36969 whole entry, looked up): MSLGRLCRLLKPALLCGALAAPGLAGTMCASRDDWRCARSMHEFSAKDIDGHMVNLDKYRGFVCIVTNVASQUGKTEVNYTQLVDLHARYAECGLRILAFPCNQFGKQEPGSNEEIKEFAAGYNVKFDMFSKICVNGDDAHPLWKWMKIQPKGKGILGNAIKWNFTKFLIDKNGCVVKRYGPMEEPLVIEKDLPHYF
Compound,"activity change, negative = inhibition",Potency,outcome
COc1cc2ncn(-c3cc(OCc4ccccc4S(C)(=O)=O)c(C#N)s3)c2cc1OC,4.62% (inactive),–,–
C[C@@]1(c2cc(-c3cncnc3)c(F)cc2F)CCSC(N)=N1,–,inactive,–
N[C@@H](CC(=O)N1CCn2c(nnc2C(F)(F)F)C1)Cc1cc(F)c(F)cc1F,–,inactive,–
C=CCc1cccc(C=NNC(=O)CN2CCN(Cc3ccccc3)CC2)c1O,-9.05% (inactive),–,–
CC(=O)Nc1cccc(-n2c(=O)n(C3CC3)c(=O)c3c(Nc4ccc(I)cc4F)n(C)c(=O)c(C)c32)c1,–,inactive,–
CC(C)(CO)[C@@H](O)C(=O)NCCC(=O)O,–,–,inactive

# Biological target: Luciferin 4-monooxygenase (Photinus pyralis) (UniProt P08659)
# Assay: Primary firefly luciferase (FLuc) qHTS assay for identification of artifact compounds. (AID 1845220); also: nearly all actives have a fitted effect of over 60% in size
# Conditions: purified firefly luciferase, luminescence, 5 min; series mostly up to 54.1 µM; activity change, negative = inhibition: at the top concentration
# Method in brief: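 Reaction readout was CCD-imaged luminescence, taken 5 min after adding 10 nM purified firefly enzyme to compound-treated wells holding 10 uM luciferin and ATP in pH 7.6 buffer.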
Compound,outcome,"activity change, negative = inhibition"
C[C@@]1(c2cc(-c3cncnc3)c(F)cc2F)CCSC(N)=N1,inactive [at 25.7 µM],–
CC(=O)Nc1cccc(-n2c(=O)n(C3CC3)c(=O)c3c(Nc4ccc(I)cc4F)n(C)c(=O)c(C)c32)c1,inactive,–
CNC(=O)c1c(-c2ccc(F)cc2)oc2cc(N(CCO)S(C)(=O)=O)c(C3CC3)cc12,–,-3.75% (inactive)
